Structures can show the parent of a compound that is named as a salt.
Tested on: Danio rerio larvae (5 dpf)
Assay: activity during period 15 (no stimuli), difference vs DMSO (percentage points (treated minus DMSO)); higher = more of the behaviour than the DMSO vehicle control
Details: 10 µM; exposure time: 3 h pre-incubation + 3 h imaging
Protocol: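 5-dpf wild-type zebrafish larvae were imaged in 96-well plates. They were treated with 190 Tocris FDA-approved drugs at 10 µM (1 µl/ml DMSO) for 3 h before and 3 h during imaging at 28.5 °C, 48 larvae per drug. Automated image analysis gave % time moving and optomotor responses. Values are drug group mean minus DMSO vehicle mean (n=844), in percentage points, for 10 behaviours.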

| SMILES | activity during period 15 |
| --- | --- |
| CC(C)c1nc(N(C)S(C)(=O)=O)nc(-c2ccc(F)cc2)c1/C=C/[C@@H](O)C[C@@H](O)CC(=O)O [Rosuvastatin calcium] | 15.5 |
| COc1ccc(-c2ccc3cc(C(=O)O)ccc3c2)cc1C12CC3CC(CC(C3)C1)C2 [Adapalene] | -3.39 |
| OCCN1C[C@H](O)[C@@H](O)[C@H](O)[C@H]1CO [Miglitol] | -4.45 |
| N#C[C@@H]1C[C@@H]2C[C@@H]2N1C(=O)[C@@H](N)C12CC3CC(CC(O)(C3)C1)C2 [Saxagliptin hydrochloride] | 5.2 |
| COC(=O)C1=C(C)NC(C)=C(C(=O)OC(C)C)C1c1cccc2nonc12 (stereo not given) [Isradipine] | -12.3 |
| Nc1nc2[nH]cc(CCc3ccc(C(=O)N[C@@H](CCC(=O)O)C(=O)O)cc3)c2c(=O)[nH]1 [Pemetrexed] | 1.39 |
| C[C@@H](O[C@H]1OCCN(Cc2n[nH]c(=O)[nH]2)[C@H]1c1ccc(F)cc1)c1cc(C(F)(F)F)cc(C(F)(F)F)c1 [Aprepitant] | -7.86 |
| O=C(O[C@@H]1C[C@@H]2C[C@H]3C[C@H](C1)N2CC3=O)c1c[nH]c2ccccc12 [Dolasetron mesylate] | -1.51 |
| CN(C)CCc1c[nH]c2ccc(C[C@H]3COC(=O)N3)cc12 [Zolmitriptan] | 2.6 |
| CC(=O)Nc1ccc(O)cc1 [Acetaminophen] | 8.08 |
| CC(c1cc2ccccc2s1)N(O)C(N)=O (stereo not given) [Zileuton] | 3.35 |
| CCCC1O[C@@H]2C[C@H]3[C@@H]4CCC5=CC(=O)C=C[C@]5(C)[C@H]4[C@@H](O)C[C@]3(C)[C@]2(C(=O)CO)O1 (stereo not given in full) [Budesonide] | 5.26 |
| CN1CCN2c3ncccc3Cc3ccccc3C2C1 (stereo not given) [Mirtazapine] | 4.7 |
| CN1CC(=O)N2[C@H](c3ccc4c(c3)OCO4)c3[nH]c4ccccc4c3C[C@@H]2C1=O [Tadalafil] | -1.47 |
| CC(C)n1c(/C=C/C(O)CC(O)CC(=O)O)c(-c2ccc(F)cc2)c2ccccc21 (stereo not given) [Fluvastatin sodium] | 5.99 |
| CCC(=O)O[C@]1(C(=O)SCF)[C@H](C)C[C@H]2[C@@H]3C[C@H](F)C4=CC(=O)C=C[C@]4(C)[C@@]3(F)[C@@H](O)C[C@@]21C [Fluticasone propionate] | 8.18 |
| O=C1CCc2ccc(OCCCCN3CCN(c4cccc(Cl)c4Cl)CC3)cc2N1 [Aripiprazole] | 4.18 |
| OC(CNCC(O)C1CCc2cc(F)ccc2O1)C1CCc2cc(F)ccc2O1 (stereo not given) [Nebivolol hydrochloride] | 14 |
| CC(=O)S[C@@H]1CC2=CC(=O)CC[C@]2(C)[C@H]2CC[C@@]3(C)[C@@H](CC[C@@]34CCC(=O)O4)[C@H]12 [Spironolactone] | -1.27 |
| C[C@H]1O[C@H](O[C@H]2[C@H](O)[C@@H](O)[C@@H](O[C@H]3[C@H](O)[C@@H](O)C(O)O[C@@H]3CO)O[C@@H]2CO)[C@H](O)[C@@H](O)[C@@H]1N[C@H]1C=C(CO)[C@@H](O)[C@H](O)[C@H]1O (stereo not given in full) [Acarbose] | 1.42 |

| SMILES | activity during period 15 |
| --- | --- |
| Cc1ccc(N(CC2=NCCN2)c2cccc(O)c2)cc1 [Phentolamine Mesylate] | 4.99 |
| OCc1cc(C(O)CNCCCCCCOCCCCc2ccccc2)ccc1O (stereo not given) [Salmeterol xinafoate] | 23.9 |
| CC[C@H]1OC(=O)[C@H](C)[C@@H](O[C@H]2C[C@@](C)(OC)[C@@H](O)[C@H](C)O2)[C@H](C)[C@@H](O[C@@H]2O[C@H](C)C[C@H](N(C)C)[C@H]2O)[C@](C)(O)C[C@@H](C)CN(C)[C@H](C)[C@@H](O)[C@]1(C)O [Azithromycin] | -17.4 |
| CCOC(=O)[C@H](CCc1ccccc1)N[C@H]1CCc2ccccc2N(CC(=O)O)C1=O [Benazepril hydrochloride] | 4.55 |
| COc1cc2nccc(Oc3ccc(NC(=O)C4(C(=O)Nc5ccc(F)cc5)CC4)cc3)c2cc1OC | 16.2 |
| Nc1cc(N2CCCCC2)nc(N)[n+]1[O-] [Minoxidil] | 6.89 |
| CC(C)CN(C[C@@H](O)[C@H](Cc1ccccc1)NC(=O)O[C@H]1CO[C@H]2OCC[C@H]21)S(=O)(=O)c1ccc(N)cc1 [Darunavir] | 11.1 |
| OCCN(CCO)c1nc(N2CCCCC2)c2nc(N(CCO)CCO)nc(N3CCCCC3)c2n1 [Dipyridamole] | -5.46 |
| CN/C(=N\CCSCc1nc[nH]c1C)NC#N [Cimetidine] | -5.2 |
| CO[C@H]1/C=C/O[C@@]2(C)Oc3c(C)c(O)c4c(O)c(c5c(nc6cc(C)ccn65)c4c3C2=O)NC(=O)/C(C)=C\C=C\[C@H](C)[C@H](O)[C@@H](C)[C@@H](O)[C@@H](C)[C@H](OC(C)=O)[C@@H]1C [Rifaximin] | -11.6 |
| CC(=O)Oc1cc2c(s1)CCN(C(C(=O)C1CC1)c1ccccc1F)C2 (stereo not given) [Prasugrel] | 11.8 |
| CC(=O)O[C@H]1C(=O)[C@@]2(C)[C@H]([C@H](OC(=O)c3ccccc3)[C@]3(O)C[C@H](OC(=O)[C@H](O)[C@@H](NC(=O)c4ccccc4)c4ccccc4)C(C)=C1C3(C)C)[C@]1(OC(C)=O)CO[C@@H]1C[C@@H]2O [Taxol] | -4.11 |
| Cc1c(-c2ccc(O)cc2)n(Cc2ccc(OCCN3CCCCCC3)cc2)c2ccc(O)cc12 [Bazedoxifene acetate] | -15.7 |
| CC1(C)O[C@@H]2[C@@H](CO[C@@]3(COS(N)(=O)=O)OC(C)(C)O[C@@H]23)O1 [Topiramate] | 3.85 |
| CC(C)[C@H]1CC[C@H](C(=O)N[C@H](Cc2ccccc2)C(=O)O)CC1 [Nateglinide] | -0.384 |
| CC(C)(C(=O)O)c1ccc(C(O)CCCN2CCC(C(O)(c3ccccc3)c3ccccc3)CC2)cc1 (stereo not given) [Fexofenadine hydrochloride] | 1.68 |
| COc1ccccc1OCCNCC(O)COc1cccc2[nH]c3ccccc3c12 (stereo not given) [Carvedilol] | -6.43 |
| CC(=O)Oc1ccccc1C(=O)O [Aspirin] | -1.19 |
| CC(=O)O[C@]1(C(C)=O)CC[C@H]2[C@@H]3C=C(C)C4=CC(=O)CC[C@]4(C)[C@H]3CC[C@@]21C [Megestrol Acetate] | -0.283 |
| CC(C)N(CCCCOCC(=O)NS(C)(=O)=O)c1cnc(-c2ccccc2)c(-c2ccccc2)n1 [Selexipag] | 6.35 |
